The record followed here is PubChem BioAssay (NCI).

The panel holds about 79,000 compounds, 15% with a hit somewhere; the sample as a whole holds those more often. The source made the active and inactive calls. No stated cut-off is given here; in the data, active means growth inhibition above about 70%; inactive means the rest.

A short description of this test: NCI Yeast Anticancer Drug Screen. Data for the cln2 rad14 strain (AID 165).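 Further: 0% = growth equal to vehicle treated cultures.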 The conditions noted are these: S. cerevisiae cln2 rad14 strain, at 50.0 µM, active compounds read high. An outline of the steps:
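cln2 rad14 yeast strain; compound exposure; growth inhibition read vs vehicle controls.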
As for `CCCCN(CCC(=O)O)c1ccc(/C=C\c2ccnc3ccccc23)cc1`, the growth inhibition was 88.7% (active).
As to `CC1CC(N)=NC1C(=O)NCCC#N` (centres undefined), the growth inhibition is 72% (active).
Consider `O=C(CC1(O)CCCCC1)OC1CCCC1`, for which the growth inhibition was 62.8% (inactive).
Turning to `CN(C)c1nc(-c2ccccc2)cc(-c2ccc(O)cc2)n1`, the growth inhibition is 45.5% (inactive).
Under `Oc1cc(C(c2ccccc2)c2ccccc2)c2ccccc2c1O` stands 97.7% (active).
Under `C(=P(c1ccccc1)(c1ccccc1)c1ccccc1)[P+](c1ccccc1)(c1ccccc1)c1ccccc1` stands 98.7% (active); under `COC(=O)c1ccc(CCc2cc(O)ccc2O)cc1`, 88.8% (active).
On to `CCCCCCCCCCN`, for which the growth inhibition was 42.2% (inactive).
Next, `CC[N-]c1nncs1.CC[N-]c1nncs1.CC[N-]c1nncs1.CC[N-]c1nncs1.[Cl][Rh][Cl]`: 91% (active); `CC(C)C1=CC23CCC4C(C)(C(=O)O)CCCC4(C)C2CC1CC3C#N` (centres undefined): 97.1% (active).
Under `COc1ccc(/C(Cl)=C(\C=O)c2ccc(Cl)cc2)cc1` stands -8.85% (inactive); under `CCOC(=O)Cc1csc(/N=C\c2c(O)c3ccccc3oc2=O)n1`, 18.7% (inactive).
Turning to `Cc1cccc(/C=N/NC(=S)Nc2ccccc2)n1`, the growth inhibition is 91.8% (active).
Next, `Nc1nn2c(C(Br)Br)cc(C(Br)Br)nc2c1[N+](=O)[O-]`: 99.4% (active); `c1ccc2nc3ccccc3nc2c1`: 41.8% (inactive); `O=c1ccc2nc3ccccc3ccc-2c1`: 20.6% (inactive).
Next, `C=CCOCC(C)OC(=O)C(C)C` (centres undefined): 49% (inactive).
Under `CCCCCCOC(=O)CCC(=O)OCCCCCC` stands 41.1% (inactive); under `CC(=O)C(C(C)=O)C1C=CC=CC=C1`, 80% (active).
As for `CCCOC(=O)CCCC(=O)N(CC)CC`, the growth inhibition is 71.5% (active).
Next, `CCOC(=O)C(=O)CC1=Nc2ccccc2SC(c2cccc(C)c2)C1` (centres undefined): 50% (inactive); `COc1cc2c(c(-c3cn(C)c4ccccc34)c1OC)OCO2`: -30.6% (inactive).
For `COC(=O)c1c(C)cccc1C1CN=NC12Cc1ccc(C)c(C)c1C2=O` (centres undefined), the growth inhibition was 54.1% (inactive).
Under `CCCCCCCCCCC(=O)CC(=O)c1c(O)cccc1O` stands -37.5% (inactive); under `CCCCCCNC(=S)N/N=C(\C)c1ccccn1`, 90.3% (active).
Next, `Oc1ccc(N=Nc2ccc(Cl)cc2)cc1O`: 97.7% (active); `CCO/C=C1\N=C(C(O)(c2ccc(Cl)cc2)c2ccc(Cl)cc2)OC1=O`: 44.5% (inactive); `Clc1ccc(CN2COc3c(ccc4cccnc34)C2)cc1`: 77.5% (active).
Under `Cc1nc(C(N)=S)sc1/C(CC(=O)C(=O)Nc1cccc2ccc(O)cc12)=N\NC(=O)c1ccncc1` stands -10.8% (inactive); under `Nc1ncc(C(=O)c2ccccc2)cc1[N+](=O)[O-]`, 38.9% (inactive); under `O=C1C2C3C=CC(C3)C2C(=O)C2C3C=CC(C3)C12` (centres undefined), 88% (active).
For the compound `CCCCOC(=O)c1cnc[nH]c1=O`, the growth inhibition is 10.4% (inactive).
Next, `N#CC(c1ccc(Cl)cc1)c1ccc([N+](=O)[O-])cc1` (centres undefined): 3.95% (inactive).
Next, `CN(C)C(N)=NC#N`: 9.65% (inactive).
Next, `CCCCc1c(O)c(N=NC(=O)C[n+]2ccccc2)c2ccccc2c1O`: 40.1% (inactive); `CCOC(=O)C(=O)Nc1nc2c(s1)C(=O)c1ccccc1C2=O`: 90% (active); `COc1ccc(C(=O)Nc2ccccc2[N+](=O)[O-])cc1`: 48.5% (inactive).
With `COc1ccccc1NC(=O)/C(=C/n1c(=S)sc2ccccc21)C(C)=O`, the growth inhibition was 64.2% (inactive).
Under `Cc1ccc(C)c(C(=O)/C=C/C(=O)O)c1` stands 40.6% (inactive).
